# High-throughput results deposited in PubChem BioAssay by several laboratories.
# NTR1 agonist – NTR1 (human) agonism; P30989; 330,000 compounds, 0.17% hits; NTR1-U2OS beta-arrestin-GFP spot imaging, agonist mode; activation, % at 20 µM; AID 493036;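 active = activation at or above 40% of the spot to cytoplasm intensity ratio, with at least 20 cells analyzed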;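 note: 0% = DMSO without peptide and 100% = 100 nM NTR1 peptide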
# AHR activator – activators of human aryl hydrocarbon receptor; AHR-responsive luciferase reporter cells, luminescence; AID 2796; 320,000 compounds, 2.5% hits; activation, % at 5 µM; in the data active = activation above about 47%;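 note: 0% = vehicle wells and 100% = reference agonist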
# Target sequence (P35869 whole entry, looked up): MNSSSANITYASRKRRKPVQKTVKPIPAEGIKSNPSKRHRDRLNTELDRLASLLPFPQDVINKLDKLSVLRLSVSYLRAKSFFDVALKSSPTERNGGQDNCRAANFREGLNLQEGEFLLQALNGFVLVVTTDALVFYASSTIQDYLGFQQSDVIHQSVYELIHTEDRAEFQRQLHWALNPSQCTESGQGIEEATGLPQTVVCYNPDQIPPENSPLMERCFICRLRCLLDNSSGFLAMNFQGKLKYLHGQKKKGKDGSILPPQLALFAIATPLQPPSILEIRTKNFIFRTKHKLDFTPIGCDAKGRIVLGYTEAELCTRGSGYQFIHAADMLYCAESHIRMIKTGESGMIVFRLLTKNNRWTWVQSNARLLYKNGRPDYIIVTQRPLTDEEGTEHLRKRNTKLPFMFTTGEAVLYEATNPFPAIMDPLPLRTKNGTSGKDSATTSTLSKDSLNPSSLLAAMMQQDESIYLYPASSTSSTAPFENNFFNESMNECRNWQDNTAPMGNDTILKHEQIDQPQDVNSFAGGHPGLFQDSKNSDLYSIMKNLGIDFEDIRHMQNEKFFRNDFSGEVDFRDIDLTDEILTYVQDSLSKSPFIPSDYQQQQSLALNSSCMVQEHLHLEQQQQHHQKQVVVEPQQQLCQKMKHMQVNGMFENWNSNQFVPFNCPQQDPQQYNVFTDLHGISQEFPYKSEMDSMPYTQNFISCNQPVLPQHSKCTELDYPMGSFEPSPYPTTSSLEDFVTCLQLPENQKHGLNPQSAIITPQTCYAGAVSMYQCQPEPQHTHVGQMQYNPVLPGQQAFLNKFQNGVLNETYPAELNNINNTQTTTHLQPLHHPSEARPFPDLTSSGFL
# APOBEC3A inh – inhibitors of human APOBEC3A DNA deaminase; recombinant A3A, FAM/TAMRA ssDNA deamination fluorescence; inhibition, % at 20 µM; P31941; 330,000 compounds, 0.41% hits;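 active = at least 40% inhibition at 20 µM here, with at most 30% in a related deaminase screen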;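 note: plate controls were A3A with DMSO for no effect and wells lacking A3A enzyme for full effect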
# A3G deaminase – APOBEC3G (human) deaminase inhibition; Q9HC16; recombinant A3G, ssDNA deamination FAM/TAMRA fluorescence; inhibition, % at 20 µM; 330,000 compounds, 0.28% hits;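 active = inhibition of at least 40% at 20 µM, with no more than 30% in the related APOBEC3A deaminase screen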;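 note: plate controls were DMSO wells with A3G for no effect and wells lacking A3G enzyme for full effect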
# An asterisk follows results filed as active; . = no result shown. Sampled rows, rich in hits. Any-hit rate of the full collection: about 3.2%.
SMILES,NTR1 agonist,AHR activator,APOBEC3A inh,A3G deaminase
CCOC(=O)c1c(NC(=O)COC(=O)Cn2cnc3ccccc32)sc2c1CCC(C)C2 (stereo not drawn),.,0,.,.
OC1CCC(Nc2ncnc3sccc23)CC1 (stereo not drawn),-2,0,-1,-5
CCN(Cc1ccccc1)C(=O)c1ccc(SC)cc1OC,2,0,3,1
Cc1ccc(NC(=S)NNC(=O)c2ccccc2OC(F)F)cc1,2,102*,-2,-5
CCN1CCN(c2ccc(S(=O)(=O)N3CCOCC3)cc2NC(=O)CC(C)C)CC1,2,3,3,2
Cc1cccc(N2CC(C(=O)Nc3nnc(SCC(=O)Nc4nccs4)s3)CC2=O)c1 (stereo not drawn),0,0,2,-3
COc1cc(NC(=O)c2c(OC)cccc2OC)ccc1NC(=O)c1cc2ccccc2o1,0,72*,-8,-7
O=C1c2ccccc2C(=O)N1OCCOCCOCCON1C(=O)c2ccccc2C1=O,2,8,2,-3
COc1ccc(NC(=O)N(C)C[C@H]2Oc3c(NC(=O)c4nc5ccccc5s4)cccc3C(=O)N([C@@H](C)CO)C[C@H]2C)cc1,4,3,-5,-8
CCOC(=O)c1c(C)n(CCOc2ccccc2)c2ccc(O)cc12,0,51*,-2,-7
CCCCN(CC(=O)NCCOC)C(=O)Cn1nnc2ccccc21,-2,0,1,-3
COc1cccc(OC)c1OCCCN1CCC(Cc2ccccc2)CC1,1,-1,-3,-4
CCOC(=O)Cc1cc(=O)n2[nH]cc(-c3ccc(Cl)cc3)c2n1,1,8,-2,0
O=C1CCC(c2ccc(-n3ccnc3)cc2)=NN1,0,67*,-1,-5
CS(=O)(=O)c1ccc(NC(=O)CCCc2nc3ccccc3c(=O)[nH]2)cc1,0,-1,10,-2
COc1ccc(Cl)cc1C(=O)NNC(=O)c1nn(C)c(=O)c2ccccc12,-1,66*,-1,-4
O=[N+]([O-])c1cccc(N/N=C/c2cc([N+](=O)[O-])ccc2O)c1,8,54*,-4,-7
N#CCc1ccc(OC(=O)c2cccnc2Cl)cc1,2,2,4,0
Cc1nc(-c2ccccc2)cc(-c2ccccc2)n1,0,18,1,-4
Fc1cccc(/C=N/NC(=S)Nc2ccccc2Cl)c1,2,76*,2,-6
COc1ccc(N=Nc2ccc3ccccc3c2)c(O)c1,5,49*,1,-4
CCOc1ccc(NC(=O)CC2C(=O)N(c3ccccc3)C(=O)N2Cc2ccco2)cc1 (stereo not drawn),0,1,-5,-8
COc1ccc(-c2cc(C(=O)N(C)Cc3ccccc3F)c3ccccc3n2)cc1OC,10,71*,31,-3
Cc1ccc2nc(SCC(=O)NNC(=O)c3ccccc3)[nH]c2c1,0,52*,0,-7
COC(=O)Nc1ccc2c(c1)ncn2C1CCCCC1,1,66*,-3,-6
SMILES,NTR1 agonist,AHR activator,APOBEC3A inh,A3G deaminase
Cc1ccc(-c2cc(=O)c3cc(Cl)ccc3[nH]2)cc1,1,18,5,-4
Cc1ccc(-c2nc(NCCN(C)C)c3ccccc3n2)cc1,2,43,2,-6
O=C(O)C1CCCN1c1ncccc1[N+](=O)[O-] (stereo not drawn),-2,3,0,-2
N/C(=N\OC(=O)c1ccc(F)cc1)c1ccc(Br)cc1,1,52*,-8,-6
Nc1ccc(NC(=O)c2ccco2)c(Cl)c1,-1,-5,1,-2
CCn1c(=O)c(C(=O)CN2CCN(S(=O)(=O)c3ccccc3)CC2)c(N)n(Cc2ccccc2)c1=O,1,-1,8,-11
COc1cccc(NC(=O)CSc2nc3ccccc3nc2N2CCOCC2)c1,4,5,7,3
NC(=O)CC1Nc2cccc3cccc(c23)NC1=O (stereo not drawn),0,51*,67,62
COc1cccc(N2CC(O)=C(c3nc4ccccc4s3)C2=N)c1,0,57*,3,-2
CC(=O)NNC(=O)c1cc2c3ccccc3n(C)c2s1,0,75*,3,-3
Cc1ccc(C(=O)NNC(=O)c2n[nH]c(=O)c3ccccc23)cc1C,-1,16,3,-7
COc1ccc(OC)c(C(=O)CSc2nnc(Cc3cccs3)n2CCc2ccccc2)c1,9,59*,-1,-5
Nc1ccc(C(=O)N/N=C\c2ccc(OC(=O)c3ccccc3Cl)cc2)cc1,-1,2,6,-1
Oc1c(C=Nc2cccc3cccnc23)sc2ccccc12,-4,58*,-10,-25
CCc1nnc(NC(=O)CCC(=O)NC2CCCc3ccccc32)s1 (stereo not drawn),2,9,-5,-5
O=C(OCCNc1nc(-c2ccccc2)nc2ccccc12)c1ccncc1,-4,47*,-2,10
CC1=CCC2C(=O)N(c3cccc(C(=O)Nc4ccc(Cl)cc4)c3)C(=O)C2C1 (stereo not drawn),1,69*,-6,-6
COCCn1c(=NC(=O)CCS(=O)(=O)c2ccccc2)sc2c(OC)ccc(OC)c21,2,51*,-2,-9
CCCC(=O)Nc1nc2ccc(NC(=O)c3ccccc3F)cc2s1,-1,62*,2,-10
O=C(c1ccccc1)C1C(c2ccccc2)C1[N+](=O)[O-] (stereo not drawn),0,2,-1,-6
Cc1cccc(-c2cc3nc(C)cc(NCCCn4ccnc4)n3n2)c1,0,48*,-3,-11
C=CCOc1c(Br)cc(CNn2c(C)n[nH]c2=S)cc1OC,0,48*,-1,20
O=C1Nc2ccccc2O/C1=C\c1c(F)cccc1Cl,5,49*,0,-2
Cc1cc(C)c(NC(=O)c2ccc3c(c2)CCN3S(C)(=O)=O)c(C)c1,1,3,1,-3
COc1nc(-c2ccccc2)cc(-c2ccccc2)n1,4,63*,1,-5
SMILES,NTR1 agonist,AHR activator,APOBEC3A inh,A3G deaminase
O=C(Nc1ccccc1)c1cc(N2CCOCC2)nc2ccccc12,0,58*,-4,-2
CCCNc1nc(Nc2ccc(C)c(Cl)c2)c2cnn(C)c2n1,25,64*,-3,-9
O=C(O)CNC(=O)/C(=C\c1cccc([N+](=O)[O-])c1)NC(=O)c1ccco1,0,0,-1,-6
CN1C(=O)/C(=C/c2ccccc2OCc2ccc(F)cc2)N(C)C1=S,6,78*,-3,3
CC1CCC/C(=N/Nc2nc3ccccc3s2)C1 (stereo not drawn),0,62*,-4,-7
N#C/C(=C\c1ccc(OC(=O)c2ccc(Cl)s2)cc1)c1nc2ccccc2[nH]1,2,49*,4,2
CCOc1ccc(Nc2nc(NCc3ccco3)nc(N)c2[N+](=O)[O-])cc1,1,8,1,-3
